Measured values published in PubChem BioAssay.
“And” between values parts separate entries of the source, which are not always exact repeats. Equal entries are not always repeated. Values without a mark were called inactive. The source made the active and inactive calls. Unless noted, the rule behind the calls is not given here.

How the values were obtained:
[1] = antimalarial activity against Dd2 strain (AID 2302;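 active = growth inhibition above 50% at the single 2 µM test dose, taken to imply half-maximal potency below 2 µM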;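 note: 0% = DMSO untreated growth and 100% = chloroquine plus artemisinin killed control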); details: P. falciparum Dd2 in RBCs, LDH growth readout, 72 h; at 2 µM; active compounds read high
[2] = HepG2 cytotoxicity, primary screen, cytotoxicity control for P. falciparum antimalarial project, cell-based, ATP luminescence (AID 2303;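 active = inhibition above 50%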;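 note: 0% = DMSO wells and 100% = digitonin-killed cells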); details: HepG2 viability, 24-48 h, at 10 µM, active compounds read high
[3] = molecular target: L-lactate dehydrogenase (Plasmodium falciparum (isolate CDC / Honduras)) (UniProt Q27743); assay: PfLDH activity inhibition – cell lysate, 3D7 strain, counter-screen for P. falciparum growth inhibition project (AID 2304);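 note: 0% = vehicle and 100% = reference inhibitor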; details: P. falciparum 3D7 crude extract, LDH APAD/NBT absorbance; at 2 µM; active compounds read high
L-lactate dehydrogenase (Plasmodium falciparum (isolate CDC / Honduras)), sequence (Q27743 whole entry, looked up): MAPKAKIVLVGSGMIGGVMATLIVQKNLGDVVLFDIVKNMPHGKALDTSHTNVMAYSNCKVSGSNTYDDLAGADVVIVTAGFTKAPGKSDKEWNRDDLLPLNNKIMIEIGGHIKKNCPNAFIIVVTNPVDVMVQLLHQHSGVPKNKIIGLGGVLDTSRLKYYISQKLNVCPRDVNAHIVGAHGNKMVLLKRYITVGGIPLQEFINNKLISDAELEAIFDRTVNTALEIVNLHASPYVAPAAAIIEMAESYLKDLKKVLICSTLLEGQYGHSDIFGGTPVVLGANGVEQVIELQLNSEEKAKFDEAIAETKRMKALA

[4] = inhibition of 3D7 malaria parasite growth – strain 3D7 (AID 2306);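 note: 0% = DMSO wells and 100% = chloroquine plus artemisinin control wells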; details: P. falciparum 3D7 erythrocytic growth, LDH absorbance, 72 h; at 2 µM; active compounds read high
[5] = circadian clock period modulators, cell-based, LOPAC library, luminescence reporter (AID 2774); details: circadian reporter cells, at 7 µM, actives lie on both sides;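 note: values are relative to mean of DMSO wells on each plate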

Row | SMILES | growth inhibition [1] | inhibition [2] | inhibition [3] | growth inhibition [4] | period change [5] [h]
1 | CN(C)c1nc(NCc2ccccc2)nc(NN=Cc2cc([N+](=O)[O-])ccc2O)n1 | 90% (active) | 48% | -5% | 100% (active) | 
2 | COc1ccc(Nc2nc(NN=Cc3cc(Cl)ccc3O)nc(Nc3ccccc3)n2)cc1 | 10% | 55% (active) | 0% | 100% (active) | 
3 | Nc1c2c(nc3ccccc13)C(=Cc1ccc(O)cc1)CCC2 | 6% | 9% | 5% | 99% (active) | 
4 | CCOc1cc(C=NNc2nc(C)cc(-n3nc(C)cc3C)n2)ccc1O | 52% (active) | 46% | 2% | 93% (active) | 
5 | CCC[C@@H]([C@@H](CC1CCCCC1)C(=O)N[C@H](C(=O)Nc1ccccn1)[C@H](C)CC)N(O)C=O | 87% (active) | 24% | 2% | 96% (active) | 
6 | COc1cc(C=NNc2ccnc3cc(Cl)ccc23)ccc1O | 100% (active) | 15% | -7% | 101% (active) | 
7 | O=[N+]([O-])c1ccc(-c2nc3ccc(C4=N[C@H]5CCCC[C@H]5N4)cc3[nH]2)cc1 | 30% | -1% | 3% | 100% (active) | 
8 | Cc1cc(N)c2ccccc2[n+]1CCCCCCCCCCCCCC[n+]1c(C)cc(N)c2ccccc21 |  |  |  |  | 0.11
9 | Oc1cccc(-c2nc(-c3cccc(I)c3)c(-c3ccc(-c4nc(-c5cccc(O)c5)[nH]c4-c4cccc(I)c4)cc3)[nH]2)c1 | 66% (active) | -4% | -2% | 96% (active) | 
10 | COc1ccc2ncc(F)c(CCN3C[C@H](CNCc4nc5c(cc4Cl)OCC(=O)N5)[C@H](O)C3)c2n1 | 15% and 23% and 30% | 13% and 5% and 12% | 0% and -2% and 2% | 93% (active) and 90% (active) | 
11 | COc1ccc2nc(C)cc(NN=Cc3cc(C)ccc3O)c2c1 | 100% (active) | 78% (active) | -2% | 100% (active) | 
12 | COc1cc(C=C(C2=NC(=O)CS2)c2nc3cccnc3n2C)ccc1O | 48% | 7% | -7% | 89% (active) | 
13 | CC(=O)NCCc1ccc(O)c(O)c1 |  |  |  |  | -0.045
14 | NCCNC(=O)Cc1ccc(NC(=O)Cc2ccc(Nc3ncnc4c3ncn4[C@@H]3O[C@H](CO)[C@H](O)C3O)cc2)cc1 (stereo not given in full) |  |  |  |  | -0.095
15 | CCC[C@@H]([C@@H](CC1CCCCC1)C(=O)N[C@H](C(=O)Nc1nccc(N)n1)C(C)(C)C)N(O)C=O | 82% (active) | 25% | 5% | 96% (active) | 
16 | CN(Cc1cnc2nc(N)nc(N)c2n1)c1ccc(C(=O)N[C@H](CCC(=O)O)C(=O)O)cc1 | 44% | 65% (active) | -4% | 92% (active) | 0.095
17 | Cc1cc(C)c2c(c1)C(=NO)CCN2 | 2% | 2% | 7% | 94% (active) | 
18 | Cc1[nH]c2ccccc2c1C=NNc1nc(Nc2ccccc2)nc(Nc2ccccc2)n1 | 23% | 3% | 6% | 87% (active) | 
19 | CCC[C@@H]([C@@H](CC(C)C)C(=O)N[C@@H](CCCCNC(=O)OCc1ccccc1)C(=O)Nc1ncccn1)N(O)C=O | 98% (active) | 3% | 4% | 100% (active) | 
20 | C[C@@H](Oc1ccc(Oc2cnc3ccc(Cl)cc3n2)cc1)C(=O)O |  |  |  |  | -0.01
21 | c1cc2nc(CCCCc3nc4ccc(C5=N[C@H]6CCCC[C@H]6N5)cc4[nH]3)[nH]c2cc1C1=N[C@H]2CCCC[C@H]2N1 | 88% (active) | 5% | 6% | 90% (active) | 
22 | Oc1ccc(-c2nc(-c3ccc4oc5ccc(-c6[nH]c(-c7ccc(O)cc7)nc6-c6ccccc6)cc5c4c3)c(-c3ccccc3)[nH]2)cc1 | 71% (active) | -2% | 3% | 84% (active) | 
23 | Oc1cccc(-c2nc3ccc(C4=N[C@H]5CCCC[C@H]5N4)cc3[nH]2)c1 | 97% (active) | -3% | 1% | 98% (active) | 
24 | Oc1ccc2ccccc2c1C=NNc1nc(Nc2ccccc2)nc(N2CCOCC2)n1 | 49% | 66% (active) | -5% | 100% (active) | 
